In PubChem BioAssay (NCI):
The panel holds about 79,000 compounds, 15% with a hit somewhere; the sample as a whole holds those more often. Calls of active or inactive are those of the source. Rule as the data show it: active = growth inhibition above about 70%; inactive = the rest.

Assay: NCI Yeast Anticancer Drug Screen. Data for the bub3 strain (AID 167)
Conditions: S. cerevisiae bub3 mutant strain, at 5.0 µM (retest, dose inferred, filed as 0.5), active compounds read high
Procedure, shortened: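 Compounds were applied to a genetically altered yeast strain carrying a cell-cycle control defect. Growth inhibition was scored against vehicle-treated controls.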

Row | Structure (SMILES) | growth inhibition
1 | Cc1cccc2c1C(=O)N(CC[P+](c1ccccc1)(c1ccccc1)c1ccccc1)C2=O | 80% (active)
2 | CCCCCN=Cc1c(O)c(O)c(C(C)C)c2cc(C)c(-c3c(C)cc4c(C(C)C)c(O)c(O)c(C=NCCCCC)c4c3O)c(O)c12 | -2% (inactive)
3 | CCN(CC)CCNc1ccc(C)c2sc3ccc(OC)cc3c(=O)c12 | 31% (inactive)
4 | O=S(=O)(c1ccc(NC(=S)NCc2ccncc2)cc1)N1CCCCC1 | -31% (inactive)
5 | Nc1nn2c(C(Br)Br)cc(C(Br)Br)nc2c1[N+](=O)[O-] | 100% (active)
6 | O=C1C=CC(=O)N1c1ccccc1 (tested in a mixture with another compound) | -15% (inactive)
7 | O=C(O)CCSc1ncnc2nc[nH]c12 | -10% (inactive)
8 | CCN(CC)CCCC(=O)Nc1cc(OC)cc2cccnc12 | 1% (inactive)
9 | CC(=O)OC(C#N)CC(C)(C)/[N+]([O-])=[N+](\[O-])C(C)(C)CC(C#N)OC(C)=O (stereo unspecified) | 3% (inactive)
10 | ICCCCCCCCCC[n+]1ccc2ccccc2c1 | 78% (active)
11 | Clc1ccc(C(c2ccc(Cl)cc2)c2cncnc2)cc1 | 40% (inactive)
12 | NC1=NC(c2ccccc2)CC(c2cc(Cl)cc(Br)c2O)=N1 (stereo unspecified) | -1% (inactive)
13 | CC(NNC(=S)NCc1ccccc1)c1cc2ccccc2cn1 (stereo unspecified) | 11% (inactive)
14 | C=CCOC(=O)CC(O)C(=O)OCC=C (stereo unspecified) | 0% (inactive)
15 | OC(C(=Nc1ccccc1)c1ccccc1)c1ccccc1 (stereo unspecified) | 15% (inactive)
16 | C=CC1(NC(=O)c2ccccc2)CCC(C(C)(C)C)CC1 (stereo unspecified) | 2% (inactive)
17 | CCN(CC)CC(O)c1ccnc2c(O)cccc12 (stereo unspecified) | -6% (inactive)
18 | COc1ccc(-c2c(CO)cc(OC)c(OC)c2OC)c(CO)c1 | 1% (inactive)
19 | C(=C\c1cnnc2ccccc12)/c1ccco1 | -2% (inactive)
20 | CCCCCCCCNc1ccc(Cl)cc1 | 8% (inactive)
21 | Cc1ccc2ccc(C(Nc3ccccc3)c3ccncc3)c(O)c2n1 (stereo unspecified) | -7% (inactive)
22 | c1ccc(C2=NOC3(c4ccccc4)SC4CCCCC4CN23)cc1 (stereo unspecified) | 25% (inactive)
23 | COc1ccc(C(=O)Nc2ccccc2[N+](=O)[O-])cc1 | -15% (inactive)
24 | CC(=O)CC(C)=NCCN=C(C)CC(C)=O.[Pd] | -1% (inactive)
25 | Cc1cc2oc3c(ccc(=O)n3C)c(=O)c2c(C)c1Cl | 18% (inactive)
26 | CCCOc1ccc(/C=N/NC(N)=S)cc1 | -72% (inactive)
